Compound activity deposited in PubChem by National Center for Advancing Translational Sciences (NCATS).
This is a sample that favours compounds with a hit; in the whole collection about 9.9% have one here.
Tau fibril FP: inhibitors of human tau fibril formation; P10636; K18 P301L tau heparin fibrillization, Alexa594 FP, 6 h; Potency, µM (series often up to 57.7 µM), for inactives: at the top dose activity, negative = inhibition, most hits filed as inhibitors; 280,000 tested, 0.39% active; AID 1468; active = well fitted curve in the direction sought with a large enough effect; inconclusive = small, poorly fitted or top-dose-only effect, or another doubt; inactive = no such curve, though single readings can be large; an effect the other way counts as inactive or inconclusive; also: nearly all actives have a fitted effect of over 55% in size
Target sequence (P10636 561-689 P618L limits assumed): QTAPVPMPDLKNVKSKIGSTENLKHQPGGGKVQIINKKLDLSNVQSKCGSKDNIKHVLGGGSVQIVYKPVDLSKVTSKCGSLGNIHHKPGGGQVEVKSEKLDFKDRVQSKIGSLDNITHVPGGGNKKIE
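Heparin (20 uM) drove fibril formation of recombinant tau K18 P301L, 15 uM unlabeled with 0.24 uM Alexa 594 label, for 6 hr at 37 C in 100 mM sodium acetate pH 7. Fluorescence polarization (555/632 nm) read 1 hr after 30 uM ThT.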
ALDH1A1 inh: inhibitors of human aldehyde dehydrogenase 1A1; Potency, µM (doses to about 75.3 µM), for the others: top-dose activity, negative = inhibition, usual class: inhibitors; AID 1030; 220,000 tested, 7.3% active; P00352; Purified ALDH1A1, NADH fluorescence, propionaldehyde substrate;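 also: plate controls were no enzyme wells and a reference inhibitor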
JMJD2E inh: blocks human JMJD2E demethylase activity; Potency, µM (highest dose often 57.1 µM), without a hit: top-dose activity change, negative = inhibition, usual class: inhibitors; AID 2147; 230,000 tested, 1.6% active; JMJD2E catalytic domain, FDH-coupled NADH fluorescence (FDH is formaldehyde dehydrogenase);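 also: 0% = wells with enzyme and -100% = buffer wells without enzyme; nearly all actives have a fitted effect of over 50% in size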
Target sequence (B2RXH2 1-337 limits assumed): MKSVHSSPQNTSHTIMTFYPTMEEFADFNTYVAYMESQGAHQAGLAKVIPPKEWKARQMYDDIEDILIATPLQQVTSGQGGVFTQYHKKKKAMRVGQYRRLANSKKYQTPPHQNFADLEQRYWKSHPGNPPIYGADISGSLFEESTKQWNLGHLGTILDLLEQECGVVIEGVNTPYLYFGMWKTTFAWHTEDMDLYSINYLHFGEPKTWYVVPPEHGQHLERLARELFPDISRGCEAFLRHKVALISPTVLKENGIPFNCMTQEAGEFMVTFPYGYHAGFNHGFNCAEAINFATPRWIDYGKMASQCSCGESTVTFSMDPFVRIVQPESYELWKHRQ
HPGD inh: inhibitors of human 15-hydroxyprostaglandin dehydrogenase (HPGD). purified HPGD, NADH fluorescence kinetic, PGE2 substrate. Potency, µM, for the others: at the highest dose activity change, negative = inhibition, most hits filed as inhibitors. 150,000 tested, 4.3% active
Target sequence (P15428 whole entry, looked up): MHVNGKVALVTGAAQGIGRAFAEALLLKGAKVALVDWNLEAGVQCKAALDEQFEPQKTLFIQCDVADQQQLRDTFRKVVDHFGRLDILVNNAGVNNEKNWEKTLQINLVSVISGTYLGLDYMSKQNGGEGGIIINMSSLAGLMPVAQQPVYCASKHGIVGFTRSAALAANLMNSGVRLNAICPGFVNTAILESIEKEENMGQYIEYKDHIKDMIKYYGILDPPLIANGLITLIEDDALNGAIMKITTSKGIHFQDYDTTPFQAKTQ
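NADH formation kinetics: reaction with 30 uM PGE2 and 1 mM NAD+ (final), 20 nM enzyme, Tris-HCl pH 8 with Tween 20, after 15 min compound preincubation at room temperature. Fluorescence change, last versus first of five reads.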
Tau fibril ThT: inhibitors of human tau fibril formation, thioflavin T binding. P10636. Potency, µM (top dose mostly 57.4 µM), for the others: at the highest dose activity, negative = inhibition, hits mostly inhibitors. AID 1460. 270,000 tested, 2.1% active. recombinant tau K18 P301L, heparin-induced fibrillization, ThT fluorescence; active = well fitted curve in the direction sought with a large enough effect; inconclusive = small, poorly fitted or top-dose-only effect, or another doubt; inactive = no such curve, though single readings can be large; an effect the other way counts as inactive or inconclusive; also: nearly all actives have a fitted effect of over 55% in size
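Heparin-induced (20 uM) aggregation of recombinant human K18 P301L tau, 15 uM unlabeled with 0.24 uM labeled, pH 7 acetate buffer, 6 hr at 37 C with compound. Fibrils quantified by 30 uM ThT fluorescence after 1 hr ambient incubation.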
Tau fluor counter: counter-screen for tau fibril formation inhibitors; AID 1463; tau K18 P301L Alexa594 fluorescence, heparin fibrillization; Potency, µM (top dose mostly 57.7 µM), inactives show at the highest dose activity change, negative = decrease; 280,000 tested, 0.93% active; active = well fitted curve in the direction sought with a large enough effect; inconclusive = small, poorly fitted or top-dose-only effect, or another doubt; inactive = no such curve, though single readings can be large; an effect the other way counts as inactive or inconclusive; also: nearly all actives have a fitted effect of over 55% in size
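Human tau K18 P301L (15 uM unlabeled, 0.24 uM Alexa 594-labeled) in 100 mM sodium acetate pH 7 with 20 uM heparin, 6 hr at 37 C. ThT 30 uM added, 1 hr ambient; Alexa 594 FP and total fluorescence read at 555/632 nm.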
* hit, by the source's call; ? = inconclusive; . = no result given; [ ] = another dose, or the depositor's remark. Unless noted, calls follow the shape of the dose curve; as a rule, active = well fitted inhibition curve with a large enough effect (not every such curve was filed as active); inconclusive = small, poorly fitted or top-dose-only effect, or another doubt; inactive = no such curve, though single readings can be large or run the other way. Unless noted, % is scaled to controls: 0 for no effect and ±100 for the full control effect; potency is read from the fitted curve at half-maximal effect.

SMILES | Tau fibril FP | ALDH1A1 inh | JMJD2E inh | HPGD inh | Tau fibril ThT | Tau fluor counter
O=C(c1cnc2cc(-c3ccccc3)nn2c1)c1cc([N+](=O)[O-])ccc1O | 5% | . | . | . | ? | -18%
Cc1cc(N2CCN(C/C=C/c3ccccc3)CC2)n2ncnc2n1 | -7% | 2% | -14% | 28µM* | -4% | -3%
COc1c(OC(C)=O)ccc(/C=C/c2ccc3cccc(OCc4ccccc4)c3n2)c1[N+](=O)[O-] | -1% | -3% | 5% | -8% | ? | ?
Fc1ccc(N/N=C2/CCSc3sccc32)c(F)c1 | 1% | 19µM* | ? | . | ? | ?
COc1cc(C)c(CNc2ccc(OC)c(OC)c2)cc1C | -6% | 25µM* | ? | -17% | ? | ?
N[C@@H](CCS(=O)O)C(=O)O | -5% | 5% | . | . | -14% | -23%
CC1=NN(Cc2ccccc2)C(=O)C1C(c1ccccc1)C(C#N)C#N (stereo not given) | 4% | ? | -3% | 32µM* | -15% | -7%
CCOC(=O)Cc1nnc(NC(=O)CSc2nnc3c4ccccc4n(C(C)C)c3n2)s1 | 2% | 28µM* | ? | ? | -12% | -4%
CCCn1c(=O)c(C(=O)c2ccccc2)nc2ccccc21 | 4% | -20% | 1% | -2% | -6% | -4%
CCn1c2ccccc2c2cc(CN3CCN(Cc4cc(OC)ccc4O)CC3)ccc21 | 15% | 35µM* | 18µM* | . | -13% | ?
COc1ccc(NC(=O)C2CCC(CNS(=O)(=O)c3ccc4c(c3)C(C)(C)C(=O)N4C)CC2)cc1 (stereo not given) | -2% | . | . | . | -5% | -13%
CCCCN(CC)C(=O)C1CCC(CNS(=O)(=O)c2cccc3nsnc23)CC1 (stereo not given) | 2% | . | . | . | -12% | -10%
O=C(NC(=S)Nc1ccccc1N1CCCC1)c1cccc(F)c1 | 1% | 8.9µM* | -12% | . | ? | ?
Cc1ccc(S(=O)(=O)Nc2cc(S(=O)(=O)N3CCCCC3)ccc2N2CCOCC2)cc1 | 4% | 13µM* | -12% | . | 4% | -3%
Cc1ccc(Cn2nnc3c(=O)[nH]c(C4CCN(S(=O)(=O)c5cc(C)ccc5C)CC4)nc32)cc1 | 0% | -6% | -2% | 22µM* | -14% | -17%
Cc1c(NC(=O)c2cc(-c3ccc(Cl)cc3)on2)c(=O)n(-c2ccccc2)n1C | -1% | . | . | . | -3% | -7%
Cc1ccc(C(=O)NNC(=S)Nc2cccc(Cl)c2Cl)cc1[N+](=O)[O-] | 7% | 2.8µM* | 4% | 11µM* | 25µM* | ?
CCC1(C)OC(=O)NN(c2ccc(C)cc2)C1(C)O (stereo not given) | -2% | 2% | -4% | 2% | 2% | -1%
ClCc1nnc(-c2ccccc2)o1 | -1% | 7.9µM* | 1% | -15% | 6% | -3%
CNC(=S)N/N=C1\C(=O)c2cccc3cccc1c23 | -6% | ? | 6% | -16% | ? | ?
CCc1ccc(NC(=O)CSc2nnc(-c3nonc3NC(C)=O)n2-c2ccccc2)cc1 | 8% | . | . | . | 2% | -22%
Cc1ccc(C2(c3ccc(C)cc3)CC2C(=O)Nc2ccc([N+](=O)[O-])cc2O)cc1 (stereo not given) | ? | -9% | -11% | 14µM* | -14% | 10µM*[quencher]
O=C(NNc1nc(-c2ccccc2)cs1)c1ccco1 | ? | 5% | ? | -13% | 11µM* | ?
N#C/C(=C\c1ccc(-c2ccc(Cl)c(C(=O)O)c2)o1)c1nc2ccccc2[nH]1 | -13% | . | . | . | ? | ?
Cc1cc(C)cc(NC(=O)c2c(C)oc3nc(C)nc(N4CCCC4)c23)c1 | 4% | . | . | . | -4% | -7%
SMILES | Tau fibril FP | ALDH1A1 inh | JMJD2E inh | HPGD inh | Tau fibril ThT | Tau fluor counter
O=C(/C=C/c1cccc(Cl)c1)NCc1cccs1 | 1% | -3% | -11% | 32µM* | 3% | -5%
CCOC(=O)C1CCCN(C(=O)c2cc3ncc(Br)cn3n2)C1 (stereo not given) | 5% | 4% | -3% | -29% | 1% | 1%
O=C(O/N=C\c1ccc(N2CCCCC2)c([N+](=O)[O-])c1)c1cccc(Cl)c1 | 6% | ? | -8% | -17% | ? | -24%
COCCNC(=O)Cn1nc(-c2ccc(C)cc2)c2ccccc2c1=O | -4% | . | . | . | -13% | -16%
COc1ccc(NC(=O)/C(Cl)=C(/Cl)S(=O)Cc2ccccc2Cl)cn1 (stereo not given) | ? | 0.63µM* | -1% | . | 8.9µM* | -11%
COc1ccc(/C=C(/C(=O)c2ccc(Cl)cc2Cl)n2cncn2)cc1 | 2% | 8.9µM* | -1% | -11% | -10% | -1%
Clc1cccc(/C(Cc2nc3ccccc3[nH]2)=N\Nc2ccccc2)c1 | ? | ? | -5% | -15% | ? | 7.1µM*[quencher]
CCOc1ccc(NC(=O)CSc2nccn2Cc2ccco2)cc1 | -2% | . | . | . | -10% | -11%
O=C(C1CCCN(S(=O)(=O)c2ccc(Br)s2)C1)N1CCCCCC1 (stereo not given) | 10% | 5.6µM* | 12% | -11% | -5% | -1%
Cc1ccc2nc(Nc3ccccc3)c(/C=N/O)c(=O)n2c1 | 6% | 7% | 4% | 11µM* | ? | -20%
COc1cccc(-c2ccc3ncnc(N4CCNCC4)c3c2)c1 | . | -4% | . | . | . | .
Cc1ccccc1Nc1nnc(SCC(=O)NC2CCCc3ccccc32)s1 (stereo not given) | 3% | -7% | -4% | -12% | -14% | -7%
Cc1ccc(Nc2cc(C(=O)NC3CCCC3)c3ccccc3n2)cc1C | 10% | . | . | . | -8% | ?
O=C(/C=C/c1ccc(Cl)cc1)NC(=S)Nc1ccc(NC(=O)c2ccco2)cc1 | ? | 15% | 12% | -12% | ? | -4%
O=C(O)Cc1ccc(N=Nc2c(O)c(C(=O)O)cc3ccccc23)cc1 | ? | ? | ? | . | 13µM* | -27%
Cc1ccc(S(=O)(=O)Nc2ccc(S(=O)(=O)Nc3cc(C)nc(C)n3)cc2)cc1 | -8% | 4µM* | ? | . | 8% | -4%
CSc1nsc(SC)c1C(=O)NCCNS(=O)(=O)c1ccc(C)cc1 | -2% | 25µM* | ? | 20µM* | -18% | -12%
CCCNC(=O)CCc1c(C)nc2nc(C)nn2c1C | -8% | 2% | 8% | . | -6% | -8%
O=C(Nc1cccc([N+](=O)[O-])c1)c1ccncc1 | 5% | -11% | 5% | -11% | -3% | -5%
CN1C(=O)/C(=C2/C=Cc3ccccc3N2CCCS(=O)(=O)O)SC1=S | 5% | -15% | -4% | ? | 25µM* | -18%
Cc1cccc(S(=O)(=O)c2cn(Cc3ccc(F)cc3)c3cc(N4CCCCC4)c(F)cc3c2=O)c1 | -7% | . | . | . | 10% | 5%
CC1CCN(CC(=O)Nc2ccccc2-c2ccccc2)CC1 | 18% | ? | 1% | -21% | 2% | 2%
CC(=O)N1CC=CC1(C)C(=O)NCC1CC1 (stereo not given) | -3% | ? | 16% | ? | -7% | -7%
